We go through 88 compounds from PubChem BioAssay AID504652 (National Center for Advancing Translational Sciences (NCATS), 2011).

Hit rate of the full screen: of about 360,000 compounds, about 11,000 (3.1%) were called active. Cut-off read from the data, not from the text of the source: active = activity change below about -30%; inactive = the rest. Only a selection was taken, and actives are over-represented in it overall.
% is set by controls: 0 for no effect and ±100 for the full control effect.

In the test the target is D(1A) dopamine receptor (Homo sapiens) (UniProt P21728). The experiment in a line: Antagonist of Human D 1 Dopamine Receptor: qHTS. The following applies: HEK293 TREx D1 cells, calcium flux, dopamine EC80; at 10 µM; hits give low values. Summed up: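 Using tetracycline-induced force-coupled D1 Hek293 cells and a calcium dye, signals were followed for 180 s after compound, then for 180 s after EC80 dopamine, to detect inhibitors.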
Sequence of D(1A) dopamine receptor (Homo sapiens) (P21728 whole entry, looked up): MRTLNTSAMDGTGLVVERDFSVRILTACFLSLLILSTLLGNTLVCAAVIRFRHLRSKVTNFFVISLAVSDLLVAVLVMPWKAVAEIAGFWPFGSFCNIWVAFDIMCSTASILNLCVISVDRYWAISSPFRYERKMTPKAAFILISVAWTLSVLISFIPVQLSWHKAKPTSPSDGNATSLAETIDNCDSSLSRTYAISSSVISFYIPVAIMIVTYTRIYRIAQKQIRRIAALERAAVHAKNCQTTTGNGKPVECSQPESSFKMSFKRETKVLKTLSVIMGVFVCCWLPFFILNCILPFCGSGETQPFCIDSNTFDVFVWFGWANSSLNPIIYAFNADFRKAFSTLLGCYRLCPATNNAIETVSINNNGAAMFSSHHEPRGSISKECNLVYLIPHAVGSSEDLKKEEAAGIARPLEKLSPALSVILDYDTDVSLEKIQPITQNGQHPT
Regarding `CC1CCN(c2ccc(C(=O)NCc3ccc4c(c3)OCO4)cc2[N+](=O)[O-])CC1`, the activity change, negative = inhibition was -7.43% (inactive).
To `COC(=O)c1cc(C(=O)NC(C)C2CC3CCC2C3)cc([N+](=O)[O-])c1` (stereo not drawn) belongs -60.3% (active).
In the case of `O=C(CN1C(=O)COc2ccccc21)Nc1ccc(F)cc1` it was 4.15% (inactive); in that of `CC(C)c1ccc(Cn2c(COc3ccccc3)nc3ccccc32)cc1`, 0.116% (inactive).
To `COc1ccc(OC)c(NC(=O)CSc2nc3ccccc3nc2N2CCCCC2)c1` belongs -1.47% (inactive); to `COc1ccccc1CNC(=O)C1CCN(c2nc3ccccc3o2)CC1`, 15.4% (inactive); to `O=C(CSc1nccn1Cc1ccc(Cl)cc1)NCc1ccccc1`, -34.5% (active).
As to `CCn1nc(C)cc1C(=O)N1CCCC(C(=O)c2cccc(OC)c2)C1` (stereo not drawn), the activity change, negative = inhibition is 0.174% (inactive).
In the case of `COc1ccc(CCn2cc3c(c2-c2ccc(Br)cc2)c(=O)n(C)c(=O)n3C)cc1OC` it was 2.27% (inactive); in that of `Cc1ccc(-n2ncc(C(=O)N(C)Cc3ccccc3)c2-n2cccc2)cc1`, -9.92% (inactive); in that of `Cc1nnc(SCc2cc(=O)c3cc(F)ccc3[nH]2)n1C`, -67.4% (active).
To `CCCS(=O)(=O)c1c(Nc2ccccc2C)sc(C(=O)c2ccccc2)c1N` belongs 0.973% (inactive).
For the compound `CCOc1ccc(CCNC(=O)Nc2ccccc2)cc1OCC`, the activity change, negative = inhibition was 14.7% (inactive).
To `CCOC(=O)c1cc2c(=O)n3ccccc3nc2n(CC2CCCO2)c1=NC(=O)c1ccccc1Br` (stereo not drawn) belongs 4.67% (inactive).
In the case of `O=C(Cn1[nH]c(=O)c2ccccc2c1=O)Nc1cccc(-c2nnc3n2CCCCC3)c1` it was -31.5% (active); in that of `CC(C)(C)C1CCc2c(sc(NC(=O)c3ccccc3F)c2C(=O)N2CCCCC2)C1` (stereo not drawn), 4.22% (inactive); in that of `Cc1ccc(S(=O)(=O)N2[C@@H](c3cccc(Cl)c3)C(C(=O)O)=CC[C@H]2c2ccc(Cl)c(Cl)c2)cc1`, -17.8% (inactive).
To `COc1cc(OC)c(NC(=O)c2c3c(nn2C)-c2ccccc2SC3)cc1Cl` belongs 2.27% (inactive); to `O=C(CN1CCCCC1)Nc1ccccc1C(=O)NC1CC1`, 6.93% (inactive).
For the compound `O=c1cc(CCl)nc2scc(-c3ccccc3)n12`, the activity change, negative = inhibition is -12.4% (inactive).
To `COc1cccc(C(=O)NCCS(=O)(=O)NCC2CCCO2)c1` (stereo not drawn) belongs 28.7% (inactive).
In the case of `COc1ccc(C2Nc3ccccc3C(=O)N2c2ccc(Cl)cc2)cc1Cn1cc([N+](=O)[O-])cn1` (stereo not drawn) it was -30.3% (active).
Turning to `O=C(CC(c1cccs1)N1Cc2ccccc2C1=O)Nc1ccc(F)c(F)c1` (stereo not drawn), the activity change, negative = inhibition was -0.399% (inactive).
In the case of `COc1ccc(C2SCCN2S(=O)(=O)c2ccccc2)cc1OC` (stereo not drawn) it was -1.77% (inactive).
In the case of `Cc1ccc(NC(=O)c2oc3ccc(S(=O)(=O)N4CCCCC4)cc3c2C)cc1Cl` it was 0.571% (inactive); in that of `COc1ccc(-c2nn(CC(=O)NC3CCCC3)c3c2cnc2ccc(F)cc23)cc1`, -17.2% (inactive).
To `O=C(CSc1nc(-c2cccc(F)c2)[nH]c1-c1ccccc1)Nc1ccc2c(c1)OCO2` belongs -4.86% (inactive); to `COc1ccc(C(=O)OCC(=O)c2ccc(Cl)s2)c(OC)c1OC`, -34.5% (active).
As to `Cc1nn(-c2ccc(F)cc2)c(-n2cccc2)c1C(=O)N1CCN(c2ccccc2)CC1`, the activity change, negative = inhibition is 21% (inactive).
With `COc1ccccc1Nc1cc(C(=O)NCCCN(C)C2CCCCC2)c2ccccc2n1`, the activity change, negative = inhibition is -69.1% (active).
For the compound `COc1ccc(N2CCN(C3=NS(=O)(=O)C(c4cccc(Br)c4)=C3C)CC2)cc1`, the activity change, negative = inhibition was -8.66% (inactive).
To `Cn1c(CN2CCOCC2)nc2cc(NC(=O)c3ccc(Cl)cc3)ccc21` belongs -2.81% (inactive); to `N#Cc1nc(Nc2cc(F)cc(Cl)c2)nc(NC2CCCC2)n1`, -27% (inactive); to `CCOC(=O)c1[nH]c2ccc(OC)cc2c1NC(=O)N1CCOCC1`, -7.34% (inactive).
To `NS(=O)(=O)c1ccc(Nc2nc(-c3ccccc3)cs2)cc1` belongs -31.8% (active); to `Cc1ccc(S(=O)(=O)NCc2nc3ccccc3c(=O)n2N)cc1`, -32.4% (active).
In the case of `COc1ccc(-c2noc(-c3ccc(N4CCN(c5ccccc5)CC4)c([N+](=O)[O-])c3)n2)cc1OC` it was -6.01% (inactive); in that of `COC(=O)c1sccc1S(=O)(=O)N(CC(=O)Nc1ccc(C)c(F)c1)c1ccc(C)c(C)c1`, -13.6% (inactive); in that of `Nc1nnn(CC(=O)N/N=C/c2ccc(O)cc2)n1`, -2.2% (inactive).
In the case of `CN(C)S(=O)(=O)N1CCN(c2ccc([N+](=O)[O-])cc2)CC1`, the activity change, negative = inhibition is -43% (active).
As to `COc1ccc(C(=O)N2CCC(c3nc4ccccc4o3)CC2)cc1`, the activity change, negative = inhibition was 4.96% (inactive).
In the case of `Cc1ccc([C@@H]2CC=C(C(=O)O)[C@H](c3cccc(Cl)c3)N2S(=O)(=O)c2ccc(C)cc2)cc1` it was -12.2% (inactive); in that of `CCCc1nn2c(=O)cc(COC(=O)c3ccc(NC(=O)COc4ccc(F)cc4)cc3)nc2s1`, -16.4% (inactive).
To `Cc1nc2c(-c3ccccc3)c(C)nn2c(C)c1CCC(=O)NCCc1ccccc1` belongs -7.07% (inactive); to `O=C(O)[C@@H]1CCCN1c1ncnc2sc3c(c12)CCC3`, -59.2% (active); to `COc1ccccc1C(=O)NC(CCSC)C(=O)N1CCN(C(C)=O)CC1` (stereo not drawn), -23.2% (inactive).
With `Cc1nc2nc(SCC(=O)NC3CCC(C)CC3)nn2c(C)c1Cc1ccccc1Cl` (stereo not drawn), the activity change, negative = inhibition was -18.6% (inactive).
With `CCN(CC)CCC(c1cc(OC)c(OC)c(OC)c1)c1c(OC)cc(OC)c2c(-c3ccccc3)cc(=O)oc12` (stereo not drawn), the activity change, negative = inhibition is 18.1% (inactive).
In the case of `CCc1ccc(C(CNc2nc(C(F)(F)F)nc3ccccc23)N(C)C)cc1` (stereo not drawn), the activity change, negative = inhibition is 26.8% (inactive).
In the case of `CCN1CCN(CCCNC(=O)c2cnn(-c3ccc(C)cc3C)c2C2CCN(C(=O)OC(C)(C)C)CC2)CC1` it was 6.05% (inactive); in that of `CCc1nccn1S(=O)(=O)c1cc(Br)ccc1Br`, -13.3% (inactive).
To `COc1cccc(C2/C(=C(/O)c3ccc(F)cc3)C(=O)C(=O)N2CCN(C)C)c1` (stereo not drawn) belongs -3.01% (inactive); to `COc1ccc(OC)c(NC(=O)C2CCCN(S(=O)(=O)c3ccc4c(c3)CCCC(=O)N4)C2)c1` (stereo not drawn), -38.1% (active).
In the case of `Cc1cccc(C(=O)N2c3nc(-c4ccco4)nn3C3(CCCCC3)[C@@H]3CCCC[C@@H]32)c1` it was 4.44% (inactive); in that of `COc1ccc(Oc2coc3cc(OC(=O)c4cncc(Br)c4)ccc3c2=O)cc1`, -0.64% (inactive); in that of `CCc1ccc(NC(=O)CCS(=O)(=O)c2cc3c(cc2Cl)NC(=O)CO3)cc1`, -16.7% (inactive).
Take `CCCC(=O)Nc1cc(OCC)c(NC(=O)NC2CCCCC2)cc1OCC`: the activity change, negative = inhibition was -5.85% (inactive).
To `COC(=O)c1ccc(NC(=S)Nc2cccc(C)n2)cc1` belongs -4.64% (inactive); to `COc1ccc(/C(O)=C2/C(=O)C(=O)N(CCCN(C)C)C2c2ccccc2)cc1OC` (stereo not drawn), -33.2% (active).
In the case of `O=C(CNC(=O)c1ccc(Cl)c(C(F)(F)F)c1)OC(C(=O)Nc1cc(C(F)(F)F)ccc1Cl)c1ccccc1` (stereo not drawn) it was 7.72% (inactive); in that of `COc1ccc(CNC(=O)c2cc3c(-c4ccccc4F)nn(C)c3s2)c(OC)c1`, 8.78% (inactive).
For `O=C1CCc2cc(S(=O)(=O)Nc3ccc(C(F)(F)F)cc3)cc3c2N1CC3`, the activity change, negative = inhibition was -8.34% (inactive).
In the case of `O=C(CC(NCc1cccnc1)C(=O)O)Nc1ccc(O)cc1` (stereo not drawn) it was 0.451% (inactive); in that of `Cc1ccc(-c2cc(C(=O)NCc3cn(C)nc3C)c3cc(Br)ccc3n2)cc1`, -1.17% (inactive).
To `CC(C)n1ncc2c(C(=O)NCc3ccccc3CN(C)C)cc(C3CC3)nc21` belongs -37.6% (active); to `Cc1ccc2c(c1)N(C(=O)CCC(=O)NCc1ccccc1F)CC(C)O2` (stereo not drawn), -22.7% (inactive); to `CC(=O)c1cc(C#N)c(SCC(=O)Nc2nccs2)nc1C`, 2.32% (inactive).
Regarding `COc1ccc(-n2c(=O)c3ccccc3n(Cc3ccccc3Cl)c2=O)cc1`, the activity change, negative = inhibition is -11.1% (inactive).
To `CCOCCCNC(=O)c1c(NC(=O)Cc2coc3c(C)c(C)ccc23)sc2c1CCC2` belongs 11.9% (inactive); to `Cn1nc(-c2ccccc2)c(-c2ccccc2)c(C(=O)Nc2ccc(S(N)(=O)=O)cc2)c1=O`, -1.5% (inactive); to `O=C(CCN1C(=O)[C@H]2CC=CC[C@H]2C1=O)NCc1nc(-c2ccccc2)no1`, -34.2% (active).
In the case of `Cc1cccc(-c2ncc(CN3CCC(CO)(CCCc4ccccc4)CC3)cn2)c1` it was 16.2% (inactive); in that of `Cn1nnnc1SCCCNCc1cccc(OCc2ccc(Cl)cc2)c1`, -15.2% (inactive).
For `Cc1ccsc1CN(C(=O)c1oc2ccc(Br)cc2c1C)C1CCS(=O)(=O)C1` (stereo not drawn), the activity change, negative = inhibition was -12.9% (inactive).
In the case of `CCCc1nn2c(=O)cc(COC(=O)c3ccc(NC(=O)C(C)Oc4ccccc4)cc3)nc2s1` (stereo not drawn) it was 3.83% (inactive).
In the case of `O=C(Nc1ccncc1)c1ccccc1[N+](=O)[O-]` it was -0.321% (inactive).
`COc1cccc(CNC(=O)C2CCN(S(=O)(=O)c3ccc4c(ccn4C)c3)CC2)c1`: the activity change, negative = inhibition is -13.2% (inactive).
In the case of `CC(C)NC(=O)NC(=O)CSc1nnc(-c2ccccc2F)n1N`, the activity change, negative = inhibition was 2.73% (inactive).
To `CCc1ccc(C2CC(=O)c3c([nH]c(C(=O)OCc4ccc(C)cc4)c3C)C2)cc1` (stereo not drawn) belongs -10.1% (inactive); to `COC(=O)c1ccc(C2C(C(=O)Nc3ccccc3)=C(C)Nc3nc4ccccc4n32)cc1` (stereo not drawn), 6.56% (inactive); to `O=S(=O)(NC1CCCCC1)c1ccc(F)c2ccccc12`, -32.8% (active).
In the case of `COCCNC(=O)c1ccc(S(=O)(=O)c2ccc(Cl)cc2)c(NC(C)=O)c1` it was -3.29% (inactive); in that of `O=C1CCCc2cc(S(=O)(=O)N3CCCC(C(=O)NCc4ccccc4)C3)ccc2N1` (stereo not drawn), -3.91% (inactive); in that of `Cc1cccc(N2CCN(C(=O)CCSCc3ccccc3F)CC2)c1C`, 10% (inactive).
To `COc1ccc(OCCCn2c(C3CC(=O)N(c4ccc(F)cc4)C3)nc3ccccc32)cc1` (stereo not drawn) belongs -46.1% (active).
As for `CC(=O)c1ccc(NC(=O)c2nc3nc(C)cc(C(F)F)n3n2)cc1`, the activity change, negative = inhibition was 6.33% (inactive).
In the case of `Cc1ccc(CCNC(=O)Cn2c(-c3cccs3)cc3cc(F)ccc32)cc1`, the activity change, negative = inhibition is -40.1% (active).
In the case of `O=C(CC1NCCNC1=O)Nc1cc(Cl)cc(Cl)c1` (stereo not drawn) it was 4.63% (inactive).
